From PubChem BioAssay (Tox21)
Results filed as inconclusive are left out. A call without a number means that no potency is given here. Active and inactive are the calls of the source. Unless noted, calls follow the shape of the full dose curve.

Assays:
[1] = Nuclear factor erythroid 2-related factor 2/antioxidant responsive element (Nrf2/ARE) small molecule agonists: qHTS cell viability counter screen in human keratinocytes (AID 1919968; active = well fitted curve in the direction sought with a large enough effect in the repeat runs; an effect the other way counts as inactive or inconclusive; also: nearly all actives have a fitted effect of over 55% in size; also: potency is read from the fitted curve at half-maximal effect)
Outline: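 Parallel cytotoxicity read: KeratinoSens HaCaT cells, compound treatment 23 h, viability by CellTiter-Fluor fluorescence 1 h post-reagent.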

[2] = Nuclear factor erythroid 2-related factor 2/antioxidant responsive element (Nrf2/ARE) small molecule agonists: luciferase reporter gene qHTS assay in human keratinocytes (AID 1919969); also: nearly all actives have a fitted effect of over 35% in size; also: potency is read from the fitted curve at half-maximal effect
[3] = molecular target: Gonadotropin-releasing hormone receptor (Homo sapiens) (UniProt P30968); assay: Human gonadotropin-releasing hormone receptor (GnRHR) small molecule agonists, calcium flux assay in GnRHR-HEK293 cells (AID 1920063); also: nearly all actives have a fitted effect of over 35% in size; also: potency is read from the fitted curve at half-maximal effect
Sequence of Gonadotropin-releasing hormone receptor (Homo sapiens) (P30968 whole entry, looked up): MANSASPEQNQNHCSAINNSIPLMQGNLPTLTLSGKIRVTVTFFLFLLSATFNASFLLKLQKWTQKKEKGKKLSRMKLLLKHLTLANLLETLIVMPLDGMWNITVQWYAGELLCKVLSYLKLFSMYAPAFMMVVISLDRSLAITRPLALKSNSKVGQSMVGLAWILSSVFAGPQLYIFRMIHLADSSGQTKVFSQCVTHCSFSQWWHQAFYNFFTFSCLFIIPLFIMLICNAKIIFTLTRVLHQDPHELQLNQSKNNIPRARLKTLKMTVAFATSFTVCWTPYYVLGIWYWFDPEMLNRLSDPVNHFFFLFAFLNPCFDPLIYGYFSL
Outline: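 Calcium flux, agonist mode, human GnRHR stably integrated in HEK293; dye 1 h at 37 C before compound; Ex/Em=480/540 kinetic read, 3 min; 15 concentrations, triplicate.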

[4] = molecular target: KiSS-1 receptor (Homo sapiens) (UniProt Q969F8); assay: Human kisspeptin (KISS1R) small molecule agonists, calcium flux assay in KISS1R-HEK293 cells (AID 1920064; active = well fitted curve in the direction sought with a large enough effect in the repeat runs; an effect the other way counts as inactive or inconclusive)
Sequence of KiSS-1 receptor (Homo sapiens) (Q969F8 whole entry, looked up): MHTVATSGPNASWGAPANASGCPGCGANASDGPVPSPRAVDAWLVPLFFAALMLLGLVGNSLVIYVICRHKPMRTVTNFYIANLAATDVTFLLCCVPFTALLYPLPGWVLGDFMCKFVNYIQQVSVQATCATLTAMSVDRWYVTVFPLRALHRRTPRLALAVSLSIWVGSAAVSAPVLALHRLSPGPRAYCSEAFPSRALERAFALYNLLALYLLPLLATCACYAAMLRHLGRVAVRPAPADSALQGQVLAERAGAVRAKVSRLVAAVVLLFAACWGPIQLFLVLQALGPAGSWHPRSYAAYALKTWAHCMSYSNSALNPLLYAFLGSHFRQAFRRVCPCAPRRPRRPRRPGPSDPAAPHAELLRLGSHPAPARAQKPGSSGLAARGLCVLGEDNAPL
Outline: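 Triplicate 15-concentration series were applied to dye-loaded human KISS1R HEK293 cells, and agonist-evoked calcium fluorescence was captured for 3 min.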

[5] = G protein-coupled receptor (GPCR) small molecule agonists, calcium flux assay: HEK293 wild type cell line counter screen (AID 1920065)
Outline: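 Non-specific calcium responders were flagged by adding DMSO-dissolved compounds to dye-loaded cells and reading 480/540 nm fluorescence each second for 3 min; ATP served as positive control.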

[6] = p53 small molecule agonists, cell-based qHTS assay with rat liver microsomes: qHTS cell viability counter screen (AID 1963580); also: nearly all actives have a fitted effect of over 45% in size; also: potency is read from the fitted curve at half-maximal effect
Outline: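 Luminescent ATP readout (CellTiter-Glo, 30 min at room temperature) reports viability of p53RE-bla HCT-116 cells after 16 h at 37 C with test compounds under metabolic activation by rat liver microsomes and NADPH at 0.5 mg/mL final each.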

[7] = p53 small molecule agonists, cell-based qHTS assay: qHTS cell viability counter screen (AID 1963581); also: nearly all actives have a fitted effect of over 45% in size; also: potency is read from the fitted curve at half-maximal effect
Outline: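 Multiplexed with the reporter read, a CellTiter-Glo step (30 min, room temperature) gauges ATP-based viability of HCT-116 p53RE-bla cells after 16 h compound incubation at 37 C.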

[8] = molecular target: 5-hydroxytryptamine receptor 2A (Homo sapiens) (UniProt P28223); assay: 5-hydroxytryptamine receptor 2A (HTR2A) small molecule agonists, cell-based qHTS assay (AID 1963587); also: nearly all actives have a fitted effect of over 30% in size; also: potency is read from the fitted curve at half-maximal effect
Sequence of 5-hydroxytryptamine receptor 2A (Homo sapiens) (P28223 whole entry, looked up): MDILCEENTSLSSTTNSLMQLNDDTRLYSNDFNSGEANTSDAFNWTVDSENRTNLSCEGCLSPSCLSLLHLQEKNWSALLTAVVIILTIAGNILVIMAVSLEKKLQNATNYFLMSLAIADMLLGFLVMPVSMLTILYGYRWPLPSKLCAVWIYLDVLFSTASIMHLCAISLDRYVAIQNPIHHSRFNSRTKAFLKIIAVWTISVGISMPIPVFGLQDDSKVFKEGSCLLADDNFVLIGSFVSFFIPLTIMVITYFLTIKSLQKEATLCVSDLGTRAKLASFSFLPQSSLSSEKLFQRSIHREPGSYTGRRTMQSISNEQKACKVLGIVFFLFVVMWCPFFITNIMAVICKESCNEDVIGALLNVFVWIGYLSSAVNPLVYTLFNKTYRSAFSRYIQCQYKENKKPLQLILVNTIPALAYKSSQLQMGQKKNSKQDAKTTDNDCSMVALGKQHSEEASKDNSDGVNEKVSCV
Outline: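 HTR2A-CHO cells, plated 18 h at 37 C/5% CO2, dye-loaded 1 h at 37 C; compounds in DMSO added by pin tool (agonist mode). Intracellular calcium flux read as kinetic fluorescence on FDSS over 2 min at 1 s intervals.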

[9] = molecular target: Muscarinic acetylcholine receptor M1 (Homo sapiens) (UniProt P11229); assay: Cholinergic receptor muscarinic 1 (CHRM1) small molecule antagonists, cell-based qHTS assay (AID 1963588); also: nearly all actives have a fitted effect of over 40% in size; also: potency is read from the fitted curve at half-maximal effect
Sequence of Muscarinic acetylcholine receptor M1 (Homo sapiens) (P11229 whole entry, looked up): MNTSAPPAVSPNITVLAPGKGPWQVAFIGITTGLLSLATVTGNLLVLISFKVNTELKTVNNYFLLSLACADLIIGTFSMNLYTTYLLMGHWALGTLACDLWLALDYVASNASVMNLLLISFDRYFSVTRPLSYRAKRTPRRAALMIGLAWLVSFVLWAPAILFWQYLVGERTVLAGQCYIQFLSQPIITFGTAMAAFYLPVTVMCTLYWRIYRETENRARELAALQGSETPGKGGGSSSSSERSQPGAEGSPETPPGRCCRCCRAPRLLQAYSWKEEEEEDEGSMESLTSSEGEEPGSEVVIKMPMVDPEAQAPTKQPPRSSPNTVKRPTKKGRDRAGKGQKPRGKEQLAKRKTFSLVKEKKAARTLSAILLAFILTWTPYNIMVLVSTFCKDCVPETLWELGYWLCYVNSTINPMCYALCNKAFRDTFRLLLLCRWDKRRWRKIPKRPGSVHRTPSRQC
Outline: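 Compounds were tested at 15 concentrations in three independent runs. Dye-loaded CHRM1-CHO cells were exposed 5 min at room temperature before stimulation by acetylcholine added at 50nM. Intracellular calcium was read kinetically on FDSS for 3 min.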

[10] = molecular target: Muscarinic acetylcholine receptor M1 (Homo sapiens) (UniProt P11229); assay: Cholinergic receptor muscarinic 1 (CHRM1) small molecule agonists, cell-based qHTS assay (AID 1963589); also: nearly all actives have a fitted effect of over 35% in size; also: potency is read from the fitted curve at half-maximal effect
Outline: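 qHTS, 15-point titration, 3 independent runs: compounds pin-transferred onto dye-loaded CHRM1-CHO cells (human M1), calcium fluorescence followed every second to detect agonism.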

[11] = cAMP Responsive Elements (CRE) small molecule agonists, cell-based qHTS assay (AID 1963590)
Outline: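 Quantitative HTS for CRE agonists: HEK 293T CRE-bla cells, overnight plating, 3 h compound incubation at 37 C/5% CO2, then 2 h room-temperature LiveBLAzer B/G FRET substrate loading.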

[12] = cAMP Responsive Elements (CRE) small molecule antagonists, cell-based qHTS assay (AID 1963591; active = well fitted inhibition curve with a large enough effect in the signal ratio in the repeat runs, not every such curve was filed as active; the % refers to the signal ratio; also: potency is read from the fitted curve at half-maximal effect)
Outline: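 Fluorescence intensity from cleaved LiveBLAzer B/G substrate (2 h, room temperature) quantified CRE-bla activity in HEK 293T cells exposed 3 h to compound with 0.25 uM final NKH477.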

[13] = molecular target: D(2) dopamine receptor (Homo sapiens) (UniProt P14416); assay: Dopamine D2 receptor (DRD2) small molecule agonists, cell-based qHTS assay (AID 1963594); also: nearly all actives have a fitted effect of over 35% in size
Sequence of D(2) dopamine receptor (Homo sapiens) (P14416 whole entry, looked up): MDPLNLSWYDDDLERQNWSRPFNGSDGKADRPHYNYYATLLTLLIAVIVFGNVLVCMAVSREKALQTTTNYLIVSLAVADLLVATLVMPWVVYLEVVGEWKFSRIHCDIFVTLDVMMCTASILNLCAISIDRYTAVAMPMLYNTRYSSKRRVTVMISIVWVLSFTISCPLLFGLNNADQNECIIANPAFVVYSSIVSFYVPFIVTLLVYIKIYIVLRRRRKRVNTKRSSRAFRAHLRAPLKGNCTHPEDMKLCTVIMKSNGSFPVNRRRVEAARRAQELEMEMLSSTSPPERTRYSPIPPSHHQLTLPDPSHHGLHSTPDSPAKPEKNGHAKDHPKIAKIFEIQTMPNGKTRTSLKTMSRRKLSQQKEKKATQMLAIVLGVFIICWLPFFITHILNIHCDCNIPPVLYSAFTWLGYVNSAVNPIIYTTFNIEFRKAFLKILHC
Outline: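 HEK293 cells stably expressing DRD2 were cultured 24 h at 37 C, then given Ro20-1724 (0.1 mM final) and compounds for 10 min at room temperature. NKH477 (200nM) was then added for 30 min. cAMP was read by HTRF.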

[14] = molecular target: D(2) dopamine receptor (Homo sapiens) (UniProt P14416); assay: Dopamine D2 receptor (DRD2) small molecule antagonists, cell-based qHTS assay (AID 1963595; active = well fitted inhibition curve with a large enough effect in the signal ratio in the repeat runs, with a control signal flat; the % refers to the signal ratio)
Outline: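 Antagonist mode in DRD2-HEK293 cells: after compound addition with 0.1 mM Ro20-1724, cells received quinpirole (12 nM) and NKH477 (200 nM) for 30 min at room temperature; HTRF cAMP read after 1 h detection.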

[15] = p53 small molecule agonists, cell-based qHTS assay with human liver microsomes: qHTS cell viability counter screen (AID 1963579); also: nearly all actives have a fitted effect of over 45% in size
Outline: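 Tox21 library compounds, delivered from DMSO stocks, were tested on p53RE-bla cells together with 0.5 mg/mL human liver microsomes and 0.5 mg/mL NADPH (final) over 16 h at 37 C; CellTiter-Glo luminescence served as the cytotoxicity measure.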

[16] = molecular target: 5-hydroxytryptamine receptor 2A (Homo sapiens) (UniProt P28223); assay: 5-hydroxytryptamine receptor 2A (HTR2A) small molecule antagonists, cell-based qHTS assay (AID 1963586); also: nearly all actives have a fitted effect of over 45% in size; also: potency is read from the fitted curve at half-maximal effect
Outline: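 CHO cells stably expressing human HTR2A were plated for 18 h at 37 C, then loaded with calcium dye for 1 h. Compounds were preincubated 5 min at room temperature before DOI (4 nM solution) was added. Kinetic fluorescence was read for 3 min.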

[17] = molecular target: Beta-2 adrenergic receptor (Homo sapiens) (UniProt P07550); assay: Adrenergic beta2 receptor (ADRB2) small molecule antagonists, cell-based qHTS assay (AID 1963592); also: nearly all actives have a fitted effect of over 50% in size; also: potency is read from the fitted curve at half-maximal effect
Sequence of Beta-2 adrenergic receptor (Homo sapiens) (P07550 whole entry, looked up): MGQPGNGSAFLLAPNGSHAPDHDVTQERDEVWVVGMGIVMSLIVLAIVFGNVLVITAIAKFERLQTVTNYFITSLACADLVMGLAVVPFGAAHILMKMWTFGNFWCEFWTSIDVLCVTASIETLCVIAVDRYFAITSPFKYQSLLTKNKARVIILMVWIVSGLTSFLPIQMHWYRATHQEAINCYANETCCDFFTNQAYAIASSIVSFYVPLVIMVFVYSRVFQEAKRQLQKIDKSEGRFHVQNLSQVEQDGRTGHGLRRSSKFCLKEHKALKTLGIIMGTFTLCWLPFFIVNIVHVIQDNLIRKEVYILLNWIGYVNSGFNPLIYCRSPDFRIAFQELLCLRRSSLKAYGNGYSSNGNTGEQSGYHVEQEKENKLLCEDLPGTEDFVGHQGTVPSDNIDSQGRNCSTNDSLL
Outline: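 Assay format: CHO-ADRB2 cells, 18-20hr seeding at 37C/5% CO2, then compound plus 1nM isoproterenol agonist mix for 0.5hr RT. Homogeneous time-resolved fluorescence cAMP detection after 1hr, expressed as 665/615 nm ratio.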

[18] = molecular target: Beta-2 adrenergic receptor (Homo sapiens) (UniProt P07550); assay: Adrenergic beta2 receptor (ADRB2) small molecule agonists, cell-based qHTS assay (AID 1963593);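 also: CHO cells stably overexpressing human ADRB2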
Outline: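 CHO cells stably over-expressing ADRB2 were plated overnight at 37C, then dosed with compounds plus a stimulation mix containing 100uM IBMX and 25uM Ro-20-1724 for 0.5hr at room temperature. cAMP was measured by HTRF competition, 1hr.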

SMILES	Potency [1]	Potency [2]	Potency [3]	Potency [4]	Potency [5]	Potency [6]	Potency [7]	Potency [8]	Potency [9]	Potency [10]	Potency [11]	Potency [12]	Potency [13]	Potency [14]	Potency [15]	Potency [16]	Potency [17]	Potency [18]
CCN(CC)C(C)C(=O)c1ccccc1 (stereo not given)	inactive	inactive	inactive	inactive	inactive	inactive	inactive	inactive	inactive	inactive	inactive	inactive	inactive	inactive				
COCc1cnc(C2=NC(C)(C(C)C)C(=O)N2)c(C(=O)O)c1 (stereo not given)	inactive	inactive	inactive	inactive	inactive	inactive			inactive	inactive	inactive	inactive		inactive	inactive	inactive	inactive	inactive
O=[N+]([O-])c1ccc(F)c([N+](=O)[O-])c1	27.6 µM (active)	inactive	inactive	inactive	inactive	inactive	inactive	inactive		inactive						inactive		
CCCCc1ccccc1	inactive	inactive	inactive	inactive	inactive	inactive	inactive	inactive	inactive		inactive	inactive	inactive	inactive		inactive	inactive	inactive
ClCBr	inactive	inactive	inactive	inactive	inactive			inactive	inactive	inactive	inactive			inactive	inactive		inactive	
Clc1cccc2ccccc12	inactive	inactive	inactive	inactive	inactive	inactive	inactive	inactive	inactive	inactive	inactive	inactive	inactive	inactive		inactive	inactive	
CCOP(=S)(OCC)Oc1ccc(S(C)=O)cc1 (stereo not given)	inactive	inactive	inactive	inactive	inactive	inactive	inactive	inactive	inactive	inactive	inactive		inactive	inactive		inactive	inactive	inactive
CC(=O)NC1CCSC1=O (stereo not given)	inactive	inactive	inactive	inactive	inactive		inactive	inactive	inactive	inactive	inactive	inactive		inactive		inactive	inactive	inactive
Fc1cccc(Cl)c1CCl	inactive	inactive	inactive	inactive	inactive	inactive	inactive		inactive	inactive	inactive	inactive		inactive		inactive	inactive	
CC[C@H](O)C(C[C@H](C)N(C)C)(c1ccccc1)c1ccccc1	inactive	inactive	inactive	inactive	inactive	inactive	inactive	inactive	34.1 µM (active)	inactive	inactive	inactive	inactive	inactive		inactive	inactive	inactive
COc1cc(CC(C)N)cc(OC)c1OC (stereo not given)	inactive	inactive	inactive	inactive	inactive		inactive	0.265 µM (active)		inactive	inactive	inactive		inactive	inactive	0.228 µM (active)		
Clc1cc(Cl)c(Cl)c(Cl)c1	inactive	inactive	inactive	inactive	inactive	inactive		inactive	inactive	inactive	inactive	inactive	inactive	inactive	inactive	inactive		
CCCCN(CCCC)C(=S)[S-].CCCCN(CCCC)C(=S)[S-].[Zn+2]	6.11 µM (active)	1.93 µM (active)	17.4 µM (active)	inactive	inactive	3.63 µM (active)		inactive		19.5 µM (active)		21.7 µM (active)	inactive	inactive	inactive	inactive	inactive	
Clc1cccc(SC2CCNCC2)n1	inactive	inactive	inactive	inactive	inactive	inactive		0.0849 µM (active)		inactive	inactive	inactive	inactive	inactive			15 µM (active)	
O=Cc1ccc2c(c1)OCO2	inactive	inactive	inactive	inactive	inactive	inactive		inactive	inactive	inactive	inactive	inactive	inactive	inactive	inactive	inactive	inactive	
CCCN(CCC)c1c([N+](=O)[O-])cc(S(C)(=O)=O)cc1[N+](=O)[O-]	inactive	inactive	inactive	inactive	inactive	inactive		inactive		inactive		inactive	inactive	inactive	inactive	inactive	inactive	inactive
CC(C)(OO)c1ccccc1	inactive	inactive	inactive	inactive	inactive	inactive	inactive	inactive	inactive	inactive		inactive		inactive		inactive	inactive	
O=C(NC(O)C(Cl)(Cl)Cl)NC(O)C(Cl)(Cl)Cl (stereo not given)	inactive	inactive	inactive	inactive	inactive		inactive	inactive	inactive	inactive	inactive	inactive	inactive	inactive	inactive	inactive	inactive	inactive

SMILES	Potency [1]	Potency [2]	Potency [3]	Potency [4]	Potency [5]	Potency [6]	Potency [7]	Potency [8]	Potency [9]	Potency [10]	Potency [11]	Potency [12]	Potency [13]	Potency [14]	Potency [15]	Potency [16]	Potency [17]	Potency [18]
CC1C(=O)C[C@]2(C(C)C)C[C@H]12 (stereo not given in full)	inactive	inactive	inactive	inactive	inactive	inactive	inactive	inactive	inactive	inactive	inactive		inactive	inactive		inactive	inactive	
NNC(N)=O	inactive	inactive	inactive	inactive	inactive	inactive	inactive	inactive	inactive	inactive	inactive		inactive	inactive		inactive	inactive	inactive
O=[N+]([O-])c1cccc2c([N+](=O)[O-])cccc12	inactive	61.4 µM (active)	inactive	inactive	inactive	inactive	23.1 µM (active)	inactive	inactive	inactive			inactive	inactive		inactive	inactive	
CCCSP(=O)(OCC)Oc1ccc(Br)cc1Cl (stereo not given)	inactive	inactive	inactive	inactive	inactive	inactive	inactive	inactive	inactive	inactive	inactive	inactive		inactive		inactive	inactive	
C=CC(=O)OCC	inactive	inactive	inactive	inactive	inactive		inactive	inactive	inactive	inactive	inactive	inactive	inactive		inactive	inactive	inactive	inactive
CC(C)(C)N(NC(=O)c1ccc(Cl)cc1)C(=O)c1ccccc1	inactive	inactive	inactive	inactive	inactive	inactive	inactive	inactive				inactive	inactive	inactive				inactive
C1CCC(C2CCCCC2)CC1	inactive	inactive	inactive	inactive	inactive		inactive	inactive		inactive			inactive	inactive	inactive	inactive	inactive	inactive
CNC(=O)CSP(=O)(OC)OC	inactive	inactive	inactive	inactive	inactive	inactive		inactive	inactive	inactive		inactive	inactive	inactive	inactive	inactive	inactive	inactive
BrCC1CO1 (stereo not given)	inactive	inactive	inactive	inactive	inactive	inactive		inactive	inactive	inactive	inactive	inactive	inactive	inactive	inactive	inactive	inactive	
CCN[C@@H](C)Cc1cccc(C(F)(F)F)c1	inactive	inactive	inactive	inactive	inactive	inactive					inactive	inactive		inactive	inactive			
OCCBr	inactive	inactive	inactive	inactive	inactive	inactive		inactive		inactive	inactive	inactive	inactive	inactive	inactive	inactive	inactive	
N#Cc1c2ccccc2cc2ccccc12	inactive	inactive	inactive	inactive	inactive	inactive	inactive	inactive		inactive			inactive			inactive	inactive	
COP(=S)(Oc1cc(Cl)c(Br)cc1Cl)c1ccccc1 (stereo not given)	inactive	48.6 µM (active)	inactive	inactive	inactive		inactive	inactive	inactive	inactive		inactive	inactive	inactive	inactive	inactive	inactive	inactive
Cc1cc(C(F)(C(F)(F)F)C(F)(F)F)ccc1NC(=O)c1cccc(I)c1C(=O)NC(C)(C)CS(C)(=O)=O	inactive	inactive	inactive	inactive	inactive	inactive		inactive	inactive		inactive	inactive	inactive	inactive	inactive	inactive	inactive	inactive
Cc1nc(N(C)C)nc(OC(=O)N(C)C)c1C	inactive	inactive	inactive	inactive	inactive		inactive	inactive		inactive	inactive	inactive	inactive	inactive	inactive	inactive	inactive	inactive
CCC(C)(C)O	inactive	inactive	inactive	inactive	inactive			inactive	inactive	inactive	inactive	inactive	inactive	inactive	inactive	inactive	inactive	inactive
COc1nn(CSP(=S)(OC)OC)c(=O)s1	inactive	68.6 µM (active)	inactive	inactive	inactive			inactive								inactive	inactive	
